In PubChem BioAssay (Tox21):
Unmarked numbers belong to inactive results. Inconclusive results are not listed. A call without a number means that no potency is given here. Active and inactive are the calls of the source. Unless noted, calls come from the whole dose curve; as a rule, active = well fitted curve in the direction sought with a large enough effect in the repeat runs; inconclusive = weak or mixed curves; inactive = no such curve, though single readings can be large; an effect the other way counts as inactive or inconclusive.

Legend:
[1] = qHTS assay for small molecule agonists of the p53 signaling pathway (AID 651631; calls by dose curve; note: nearly all actives have a fitted effect of over 15% in size)
Method in brief: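 Read-out is beta-lactamase FRET fluorescence measured 2 h after substrate addition at room temperature, in HCT-116 cells with a p53 response element-driven reporter exposed to compounds for 16 h at 37 °C.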

[2] = qHTS assay for small molecules that induce genotoxicity in human embryonic kidney cells expressing luciferase-tagged ATAD5 (AID 651632); note: nearly all actives have a fitted effect of over 15% in size
Method in brief: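 Test compounds were delivered by pin tool onto HEK293T reporter cells (2,000/well) expressing ATAD5 fused to luciferase. After 16 hr at 37C, 5% CO2, Amplite was added for 30 min at room temperature and luminescence was measured.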

[3] = qHTS assay for small molecule agonists of the p53 signaling pathway - cell viability (AID 651633; calls by dose curve;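 note: p53RE-bla HCT reporter cells with a stable beta-lactamase p53 reporter; series mostly up to about 83 µM; nearly all actives have a fitted effect of over 30% in size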)
Method in brief: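 p53RE-bla cells were treated with compound for 16 hours at 37 C. Cytotoxicity was then measured as CellTiter-Glo luminescence after 30 min at room temperature.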

[4] = qHTS assay for small molecules that induce genotoxicity in human embryonic kidney cells expressing luciferase-tagged ATAD5 - cell viability (AID 651634; calls by dose curve; note: nearly all actives have a fitted effect of over 25% in size)
Method in brief: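 Quantitative high-throughput format. HEK293T cells expressing ATAD5 fused to luciferase were plated at 2,000 cells/well and treated 15.5 hr with compound versus DMSO. Viability was determined by fluorescent live-cell protease substrate, 30 min at 37C.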

[5] = qHTS assay for small molecule disruptors of the mitochondrial membrane potential - cell viability (AID 720634; calls by dose curve;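 note: human HepG2 liver cancer cells; series mostly up to about 83 µM; nearly all actives have a fitted effect of over 20% in size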)
Method in brief: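 Same-well counter-screen: following the MMP dye addition, CellTiter-Glo was added to 1 hr compound-treated HepG2 cells and luminescence read after 30 min at room temperature.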

[6] = qHTS assay for small molecule disruptors of the mitochondrial membrane potential (AID 720635)
Method in brief: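 HepG2 cells exposed to compound 1 hr at 37C, then Mito-MPS dye 30 min. Ratio read of aggregate (540/590 nm) versus monomer (490/535 nm) fluorescence.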

[7] = qHTS assay to test for compound auto fluorescence at 590 nm (red) in HepG2 cells (AID 720674)
Method in brief: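 Seeding: 2,000 HepG2 cells/well, MEM/10% FBS, overnight 37 C. Dosing: compound vs DMSO. Incubation: 1 hr, 37 C, 5% CO2. Read: fluorescence 540 ex/590 em, Rose Bengal sodium as red reference.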

[8] = qHTS assay to test for compound auto fluorescence at 535 nm (green) in HepG2 cells (AID 720675)
[9] = qHTS assay to test for compound auto fluorescence at 460 nm (blue) in HEK293 cells (AID 720678)
Method in brief: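 HEK293, 2,000 cells/well, 10% dialyzed FBS; attach 4-5 hr 37C; pin compound or DMSO; o/n 37C/5% CO2; fluorescence 405/460 nm; triamterene-equivalent units.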

[10] = qHTS assay to test for compound auto fluorescence at 590 nm (red) in HEK293 cells (AID 720679)
Method in brief: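 Intensity at 540nm excitation and 590nm emission is reported as Rose Bengal sodium-equivalent autofluorescence. Measurements followed overnight exposure (37C, 5% CO2) of HEK293 cells, 2,000 per well, to 23 nL compound.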

[11] = qHTS assay to test for compound auto fluorescence at 535 nm (green) in HEK293 cells (AID 720680)
[12] = qHTS assay to test for compound auto fluorescence at 460 nm (blue) in HEK293 cell free culture (AID 720681)
Method in brief: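 Compounds were added to cell-free DMEM with 10% FBS and fluorescence read directly. The blue channel used 405 nm excitation and 460 nm emission, with triamterene as the reference fluorophore.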

[13] = qHTS assay to test for compound auto fluorescence at 535 nm (green) in HEK293 cell free culture (AID 720682)
Method in brief: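 Fluorescein serves as the green reference fluorophore; each compound's intrinsic emission at 535 nm (excitation 485 nm) is reported as an equivalent amount of that dye, measured in serum-containing DMEM without cells.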

[14] = qHTS assay to test for compound auto fluorescence at 590 nm (red) in HEK293 cell free culture (AID 720683)
Method in brief: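 Cell-free wells of DMEM with 10% FBS received compound, and intrinsic fluorescence was read at excitation/emission 540/590 nm. Values expressed as equivalence to Rose Bengal sodium.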

[15] = qHTS assay to test for compound auto fluorescence at 590 nm (red) in HepG2 cell free culture (AID 720684)
Method in brief: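 Rose Bengal sodium served as the reference for red signal. Test compounds were dispensed into serum-containing MEM (10% FBS) without cells, and plates were read at 540/590 nm.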

[16] = qHTS assay to test for compound auto fluorescence at 460 nm (blue) in HepG2 cell free culture (AID 720685)
Method in brief: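 Cell-free plates of MEM plus 10% FBS received 23 nL compound or DMSO vehicle; blue-channel (405/460 nm) intensity scored against triamterene as reference fluorophore.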

[17] = qHTS assay to test for compound auto fluorescence at 535 nm (green) in HepG2 cell free culture (AID 720686)
[18] = qHTS assay to test for compound auto fluorescence at 460 nm (blue) in HepG2 cells (AID 720687)
Method in brief: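 HepG2 cells in MEM with 10% FBS, attached overnight at 37 C, were exposed to compound or DMSO for 1 hr at 37 C, 5% CO2. Blue fluorescence was read at 405/460 nm, with triamterene as reference fluorophore.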

[19] = molecular target: Glucocorticoid receptor (Homo sapiens) (UniProt P04150); assay: qHTS assay to identify small molecule agonists of the glucocorticoid receptor (GR) signaling pathway (AID 720691; active = well fitted activation curve with a large enough effect in the signal ratio in the repeat runs, not every such curve was filed as active; the % refers to the signal ratio; note: potency is the fitted concentration of half-maximal effect)
Method in brief: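 A HeLa cervical cancer line expressing GR and a glucocorticoid response element-driven beta-lactamase gene is treated with compounds for 18 h; LiveBLAzer B/G FRET substrate is then applied and fluorescence read.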

[20] = molecular target: Glucocorticoid receptor (Homo sapiens) (UniProt P04150); assay: qHTS assay to identify small molecule antagonists of the glucocorticoid receptor (GR) signaling pathway (AID 720692; active = well fitted inhibition curve with a large enough effect in the signal ratio in the repeat runs, not every such curve was filed as active; the % refers to the signal ratio)
Method in brief: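 GRE-bla HeLa line, dex-stimulated (5 nM final). Compound exposure 18 h, 37 C. Beta-lactamase FRET read after 2 h RT substrate.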

Sequence of Glucocorticoid receptor (Homo sapiens) (P04150 whole entry, looked up): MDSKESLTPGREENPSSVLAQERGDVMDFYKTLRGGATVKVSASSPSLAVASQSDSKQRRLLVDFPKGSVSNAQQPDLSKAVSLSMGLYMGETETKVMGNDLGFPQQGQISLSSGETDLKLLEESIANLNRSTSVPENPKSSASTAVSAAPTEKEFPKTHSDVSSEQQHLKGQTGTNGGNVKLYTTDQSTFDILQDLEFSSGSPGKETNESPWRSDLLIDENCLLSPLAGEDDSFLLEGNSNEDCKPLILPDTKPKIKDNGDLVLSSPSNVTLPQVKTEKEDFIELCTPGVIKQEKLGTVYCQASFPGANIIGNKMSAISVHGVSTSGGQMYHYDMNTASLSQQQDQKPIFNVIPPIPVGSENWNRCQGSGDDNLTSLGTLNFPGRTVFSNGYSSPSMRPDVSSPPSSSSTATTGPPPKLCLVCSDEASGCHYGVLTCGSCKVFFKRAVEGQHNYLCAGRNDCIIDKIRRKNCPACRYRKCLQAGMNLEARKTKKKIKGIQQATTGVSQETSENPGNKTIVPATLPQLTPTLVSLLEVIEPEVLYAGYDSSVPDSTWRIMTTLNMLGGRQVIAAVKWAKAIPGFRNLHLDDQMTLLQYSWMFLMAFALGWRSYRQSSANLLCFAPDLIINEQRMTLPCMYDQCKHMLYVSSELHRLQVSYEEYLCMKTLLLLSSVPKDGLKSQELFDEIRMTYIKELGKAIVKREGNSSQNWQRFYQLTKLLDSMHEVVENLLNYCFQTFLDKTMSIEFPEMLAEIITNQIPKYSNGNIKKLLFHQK

For c1ccc2cnncc2c1, the Potency [1] was “inactive”, the Potency [2] was “inactive” and the Potency [3] was “inactive”. The Potency [4] was “inactive”, the Potency [5] was “inactive” and the Potency [6] was “inactive”. For the same compound, the outcome [7] was “inactive”, the outcome [8] was “inactive” and the Potency [9] was “inactive”. For the same compound, the outcome [10] was “inactive”, the outcome [11] was “inactive” and the Potency [12] was “inactive”. For the same compound, the outcome [13] was “inactive”, the outcome [14] was “inactive” and the outcome [15] was “inactive”. For the same compound, the Potency [16] was “inactive”, the outcome [17] was “inactive” and the Potency [18] was “inactive”. For the same compound, the Potency [19] was “inactive” and the Potency [20] was “inactive”.

In the case of N#CC1(O)CCCCC1, the Potency [1] is reported as “inactive”, the Potency [2] is reported as “inactive” and the Potency [3] is reported as “inactive”. The Potency [4] was “inactive”, the Potency [5] was “inactive” and the outcome [7] was “inactive”. The outcome [8] was “inactive”, the Potency [9] was “inactive” and the outcome [10] was “inactive”. For the same compound, the outcome [11] was “inactive”, the Potency [12] was “inactive” and the outcome [13] was “inactive”. The outcome [14] was “inactive”, the outcome [15] was “inactive” and the Potency [16] was “inactive”. The outcome [17] was “inactive”, the Potency [18] was “inactive” and the Potency [19] was “inactive”.

In the case of C#CC(C)(O)CC(C)C (centres undefined), the Potency [1] is reported as “inactive”, the Potency [2] is reported as “inactive” and the Potency [3] is reported as “inactive”. For the same compound, the Potency [4] was “inactive”, the Potency [5] was “inactive” and the Potency [6] was “inactive”. The outcome [7] was “inactive”, the outcome [8] was “inactive” and the Potency [9] was “inactive”. The outcome [10] was “inactive”, the outcome [11] was “inactive” and the Potency [12] was “inactive”. For the same compound, the outcome [13] was “inactive”, the outcome [14] was “inactive” and the outcome [15] was “inactive”. For the same compound, the Potency [16] was “inactive”, the outcome [17] was “inactive” and the Potency [18] was “inactive”. For the same compound, the Potency [20] was “inactive”.

For COc1cc(C(=O)N2CCOCC2)cc(OC)c1OC, the Potency [1] was “inactive”, the Potency [2] was “inactive” and the Potency [3] was “inactive”. The Potency [4] was “inactive”, the Potency [5] was “inactive” and the Potency [6] was “inactive”. For the same compound, the outcome [7] was “inactive”, the outcome [8] was “inactive” and the Potency [9] was “inactive”. For the same compound, the outcome [10] was “inactive”, the outcome [11] was “inactive” and the Potency [12] was “inactive”. The outcome [13] was “inactive”, the outcome [14] was “inactive” and the outcome [15] was “inactive”. For the same compound, the Potency [16] was “inactive”, the outcome [17] was “inactive” and the Potency [18] was “inactive”. For the same compound, the Potency [19] was “inactive” and the Potency [20] was “inactive”.

In the case of C[C@H](O)C(=O)Nc1c(I)c(C(=O)NC(CO)CO)c(I)c(C(=O)NC(CO)CO)c1I, the Potency [1] is reported as “inactive”, the Potency [2] is reported as “inactive” and the Potency [3] is reported as “inactive”. For the same compound, the Potency [4] was “inactive”, the Potency [5] was “inactive” and the fluorescence, relative to Rose Bengal [7] was 0.0368% [at 18.6 µM]. The fluorescence, % of fluorescein control [8] was 0.0325% [at 18.6 µM], the fluorescence, % of triamterene [9] was -0.0154% [at 18.6 µM] and the fluorescence, % of fluorescent control [10] was 0.0561% [at 18.6 µM]. The fluorescence, % of fluorescein [11] was -0.048% [at 18.6 µM], the fluorescence, % of fluorescent control [12] was -0.108% [at 18.6 µM] and the activity change [13] was 0.0506% [at 18.6 µM]. The fluorescence, % of fluorescent control [14] was 0.0628% [at 18.6 µM], the fluorescence, % of Rose Bengal [15] was 0.0851% [at 18.6 µM] and the fluorescence, % of fluorescent control [16] was -0.0806% [at 18.6 µM]. The fluorescence, % of fluorescein control [17] was -0.0219% [at 18.6 µM], the fluorescence, % of fluorescent control [18] was -0.0019% [at 18.6 µM] and the Potency [19] was 6.44 µM (active).

With CCOC(=O)Nc1ccc2c(c1)N(C(=O)CCN1CCOCC1)c1ccccc1S2 the Potency [1] was “inactive”, the Potency [2] was “inactive” and the Potency [3] was “inactive”. The Potency [4] was “inactive”, the Potency [5] was “inactive” and the fluorescence, relative to Rose Bengal [7] was 0.181% [at 18.6 µM]. It also gave a fluorescence, % of fluorescein control [8] of 0.0633% [at 18.6 µM], a fluorescence, % of triamterene [9] of -0.0312% [at 18.6 µM] and a fluorescence, % of fluorescent control [10] of 0.108% [at 18.6 µM]. For the same compound, the fluorescence, % of fluorescein [11] was 0.023% [at 18.6 µM], the fluorescence, % of fluorescent control [12] was 0.0825% [at 18.6 µM] and the activity change [13] was -0.0159% [at 18.6 µM]. It also gave a fluorescence, % of fluorescent control [14] of -0.268% [at 18.6 µM], a fluorescence, % of Rose Bengal [15] of 0.0254% [at 18.6 µM] and a fluorescence, % of fluorescent control [16] of 0.0956% [at 18.6 µM]. The fluorescence, % of fluorescein control [17] was -0.013% [at 18.6 µM], the fluorescence, % of fluorescent control [18] was -0.0127% [at 18.6 µM] and the Potency [19] was “inactive”. For the same compound, the Potency [20] was “inactive”.
